Laboratory results from PubChem BioAssay (NCI).
This is part of a sample that, as a whole, favours compounds with a hit. Of some 83,000 tested, about 20% had one in any assay.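 Cells were grown in 96-well plates and exposed to the test compound at a single concentration for 48 hours; results are reported as percent growth, with values below 10 considered active.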 Unmarked numbers belong to inactive results. The source made the active and inactive calls.

How the values were obtained:
Test in all cases: NCI-60 one-dose screen, 48 h (100 = growth as untreated, 0 = no growth, -100 = all killed)
Settings in all cases: 10 µM unless noted
SK-MEL-2 melanoma = tested on: SK-MEL-2 melanoma
SN12C renal = tested on: SN12C renal
UO-31 renal = tested on: UO-31 renal
TK-10 renal = tested on: TK-10 renal
ACHN renal = tested on: ACHN renal
CAKI-1 renal = tested on: CAKI-1 renal
A498 renal = tested on: A498 renal
CCRF-CEM leukemia = tested on: CCRF-CEM leukemia
MOLT-4 leukemia = tested on: MOLT-4 leukemia

Compound	growth (SK-MEL-2 melanoma)	growth (SN12C renal)	growth (UO-31 renal)	growth (TK-10 renal)	growth (ACHN renal)	growth (CAKI-1 renal)	growth (A498 renal)	growth (CCRF-CEM leukemia)	growth (MOLT-4 leukemia)
Nc1c(C(=O)Nc2cccc(C(F)(F)F)c2)sc2nc3c(cc12)CCCCCC3	51.4%	5.73% (active)	-2.04% (active)	5% (active)	-35.6% (active)	20.8%	-28.3% (active)	51%	45.6%
O=C(NCCCN1CCN(CCCNC(=O)C2CCCCC2)CC1)C1CCCCC1	98%	97.1%	85.7%	113%	99.5%	87.2%	105%	91.9%	94.1%
O=c1[nH]c(-c2cn(-c3ccc(Cl)cc3)nn2)nc2ccccc12	77.2%	71.9%	46.1%	80.6%	42.5%	84.2%	24.7%	98.6%	93.7%
c1ccn2nnnc2c1	104%	92.7%	94.5%	96.4%	111%	97.9%	101%	99.7%	101%
COc1ccc(C2=CC(c3ccc(Oc4ccnc5cc(Cl)ccc45)c(OC)c3)c3c(nc(OC)[nH]c3=O)N2)cc1 (stereo unspecified)	91.9%	63.7%	56.5%	98.5%	57.3%	82.9%	69.6%	26.8%	7.77% (active)
Cc1ccc(Nc2ncnc3c2sc2ncccc23)cc1	118%	98.4%	90.9%	123%	99.3%	104%	67%	116%	51.1%
COc1cc(CNC(=O)CCSc2nc3ccccc3c(=O)n2Cc2cc(OC)c(OC)c(OC)c2)cc(OC)c1OC	-9.25% (active)	50.7%	47.2%	62%	48.9%	34.3%	21.7%	35.5%	18.8%
COc1cc(C2C=C(C)N=C3SC(C)=NN32)cc(OC)c1OC (stereo unspecified)	107%	109%	72%	102%	103%	103%	81.8%	91.8%	92.8%
CCN(Cc1ccccc1)c1ccc(SC#N)cc1	104%	87.9%	32.9%	102%	63.5%	92.6%	86.9%	13%	59.5%
Cc1cccc(NC(=O)c2sc3nc4c(cc3c2N)CCCC4)c1	54.9%	51.8%	54.2%	70.7%	48.9%	40.8%	44.3%	19.4%	33.6%
Nc1c(C(=O)Nc2cccc([N+](=O)[O-])c2)sc2nc3c(cc12)C(O)CCC3 (stereo unspecified)	26.2%	65.8%	69%	76.6%	92.1%	66.7%	27.6%	37.2%	42.2%
COc1cc(Cn2c(-c3nonc3N)nc3ccccc32)ccc1C	20.5%	36%	48.3%	54%	41.2%	46%	6.72% (active)	16.2%	21.2%
CC[C@H](C)[C@H]1NC(=O)[C@@H](N[C@](C)(O)[C@@H](N)CC(C)C)[C@@H](C)OC(=O)[C@H](Cc2ccc(OC)cc2)N(C)C(=O)[C@@H]2CCCN2C(=O)[C@H](CC(C)C)NC(=O)[C@@H](C)C(=O)[C@H](C(C)C)OC(=O)C[C@@H]1O	-55.8% (active)	-8.75% (active)	-19.9% (active)	-15% (active)	-10.9% (active)	-22.1% (active)	-28.9% (active)	-19% (active)	-24.8% (active)
CCN(CC)CCCNc1nc(C)cc(Nc2ccc3nc(C)cc(N)c3c2)n1	36.1%	94.7%	89.7%	88%	101%	95.6%	125%	99.4%	112%
